Only a selection was taken, and hits are over-represented in it overall.
CD40 NFkB inh – CD40 pathway inhibition in BL2 cells. inhibition, % at 10 µM. 83,000 compounds, 0.94% hits. BL2 NF-kB luciferase reporter, CD40L-induced, 4 h;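 active = mean inhibition of at least 50% with a set share of replicates also reaching that level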;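 note: 0% = neutral control wells and 100% = IKK inhibitor VII at 50 µM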
The depositor's hits bear a star; ! = not active in a repeat; [ ] = remark or other dose.

Results for COc1ccccc1-c1ccc([C@H]2[C@@H](CO)N3CCCCN(C(=O)NC4CCCC4)C[C@@H]23)cc1 ?
CD40 NFkB inh: 14[25 µM]

What do the screens show for `O=C(c1ccccc1)c1ccc(OCC(O)CNCc2ccc(F)cc2)cc1` (stereo not given)?
CD40 NFkB inh: 10

What do the screens show for `CN1C(=O)c2cc(NC(=O)C3CCCCC3)ccc2OC[C@@H]2O[C@H](CC(=O)NCC3CCCCC3)CC[C@H]21`?
CD40 NFkB inh: 1

How did Cc1cc(-c2nc3ccccc3s2)ccc1N do in these assays?
CD40 NFkB inh: 56*

Results for CN1C[C@@H]2[C@H](c3ccccc31)[C@H](CO)N2Cc1ccccc1Cl ?
CD40 NFkB inh: 1[25 µM]

Results for Cc1cc(C(=O)COC(=O)c2ccco2)c(C)n1Cc1ccco1 ?
CD40 NFkB inh: 101*

Results for O=C(/C=C/c1ccc([N+](=O)[O-])cc1)Nc1ncc([N+](=O)[O-])s1 ?
CD40 NFkB inh: 92*

What do the screens show for `O=C(COc1cccnc1[N+](=O)[O-])Nc1c(Cl)cccc1Cl`?
CD40 NFkB inh: 5

Results for C[C@@H]1CN([C@H](C)CO)C(=O)c2cc(NS(=O)(=O)c3cccs3)ccc2O[C@@H]1CN(C)C(=O)Nc1ccc2c(c1)OCO2 ?
CD40 NFkB inh: -13[25 µM]

Results for CCC(=O)N1[C@H](CO)[C@H](c2ccc(C3=CCCC3)cc2)[C@@H]1CNC(=O)CN(C)C ?
CD40 NFkB inh: 3

What do the screens show for `C[C@H](CO)N1C[C@H](C)[C@@H](CN(C)C(=O)Nc2ccccc2)Oc2ncc(-c3cccnc3)cc2C1=O`?
CD40 NFkB inh: 1[25 µM]

Results for COc1ccc(NC(=O)c2ccccc2NC(=O)c2ccco2)cc1 ?
CD40 NFkB inh: -8

What do the screens show for `C[C@@H]1CN([C@H](C)CO)C(=O)c2cc(NS(=O)(=O)c3cccs3)ccc2O[C@@H](C)CCCCO[C@H]1CN(C)Cc1ccc(Cl)c(Cl)c1`?
CD40 NFkB inh: 56*[25 µM]

Results for CCCC(=O)NNC(=O)CCC(=O)Nc1ccccc1Cl ?
CD40 NFkB inh: 9

What do the screens show for `O=C(c1ccc(F)cc1)N1[C@@H]2CNc3ccccc3[C@@H]2[C@@H]1CO`?
CD40 NFkB inh: 4[25 µM]

Results for CC(C)(C)[S@@](=O)N1Cc2cc(C(=O)NCC(F)(F)F)nc(-c3cccc(-c4cccc(F)c4)c3)c2[C@H]1CCO ?
CD40 NFkB inh: -13[25 µM]

What do the screens show for `COc1ccc2c3c(n(C)c2c1)[C@@H](CO)N(C(=O)Nc1ccc(F)cc1)CC31CN(Cc2ccccc2F)C1`?
CD40 NFkB inh: 58*[25 µM]

How did O=C(Nc1ccc(F)cc1)N1C[C@@H]2N[C@H](C1)C2c1ccc(-c2ccccc2F)cc1 (stereo not given in full) do in these assays?
CD40 NFkB inh: -4

What do the screens show for `COc1cccc(-c2cc3nc4c(c(NCC(C)(C)CN(C)C)n3n2)CCCC4)c1`?
CD40 NFkB inh: 63*

How did CCCCCCCCCCCC1C(=O)C(=O)CC(=O)C1=O do in these assays?
CD40 NFkB inh: 0[25 µM]

Results for Cc1ccc(-c2cc(C(=O)NCC3(N(C)C)CCCCC3)c3ccccc3n2)o1 ?
CD40 NFkB inh: 0

How did C#C[C@]1(O)CC[C@H]2[C@@H]3CCc4cc(OC5CCCC5)ccc4[C@H]3CC[C@@]21C do in these assays?
CD40 NFkB inh: 52*

What do the screens show for `C[C@@H]1CC(=O)NCC/C=C\C[C@@H](c2cccc(Cl)c2)NC1=O`?
CD40 NFkB inh: 0[25 µM]

Results for COc1ccc(CN(CCC(c2ccco2)C(C)C)C(C)=O)cc1OC (stereo not given) ?
CD40 NFkB inh: 5

What do the screens show for `COCC(=O)N1[C@H](C#N)[C@@H](c2ccc(C#Cc3ccccc3F)cc2)[C@H]1CO`?
CD40 NFkB inh: -23[25 µM]

What do the screens show for `COc1ccc2nc(C)[nH]c(=O)c2c1`?
CD40 NFkB inh: 3

What do the screens show for `C[C@@H]1CN([C@@H](C)CO)C(=O)Cc2cc(NC(=O)Cn3cnnn3)ccc2O[C@H]1CN(C)C(=O)Nc1ccc(C(F)(F)F)cc1`?
CD40 NFkB inh: -1[25 µM]

How did O=C(NC1CCCCNC1=O)c1ccccc1 (stereo not given) do in these assays?
CD40 NFkB inh: -11

What do the screens show for `O=C(NCCS(=O)(=O)NCCc1ccccc1)c1ccccc1`?
CD40 NFkB inh: -4

How did C[C@H](CO)N1C[C@H](C)[C@@H](CN(C)S(=O)(=O)c2ccsc2)OCc2ccccc2-c2c(n(C)c3ccccc23)C1=O do in these assays?
CD40 NFkB inh: -6

What do the screens show for `N#C[C@H]1[C@H](c2ccc(C#Cc3ccc(F)cc3)cc2)[C@H](CO)N1C(=O)C1CCCC1`?
CD40 NFkB inh: -13

Results for OC[C@@H]1[C@@H](c2ccccc2)C2(CN(CCC(F)(F)F)C2)N1Cc1nccs1 ?
CD40 NFkB inh: -10[25 µM]

Results for N#Cc1cccc(-c2ccc(C3[C@@H]4CN(S(=O)(=O)c5ccccc5)C[C@H]3N4)cc2)c1 (stereo not given in full) ?
CD40 NFkB inh: -5

How did CN1CCN(C(=O)CCN2C(=O)/C(=C\c3ccc(F)cc3)SC2=S)CC1 do in these assays?
CD40 NFkB inh: 24

How did Cc1ccccc1C(=O)N1CCC(C(=O)Nc2nc3ccc(F)cc3s2)CC1 do in these assays?
CD40 NFkB inh: 56*

High-throughput results as filed in PubChem.
